# Source: the supplement of paper PMC6555819
# System: VDR:RXRa (NR concentration 270 nM, RXRa partner concentration 90 nM)
# Experiment: PBM binding z-score (relative to random genomic background probes); higher = stronger binding; sequences stand for … in GC…GCGATTGACAGCGTAGAATGAAGG
# Procedure: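 Protein-binding microarray (Agilent 4x180K custom design, double-stranded 60-nt probes: 5' GC cap, 34-nt variable region, 24-nt constant primer region; full probe sequence given). Purified or IVT nuclear receptor:RXRα heterodimers (3:1 NR:RXRα, mostly 270:90 nM) or homodimers were incubated for 1 h in PBS with 2% milk and no ligand, then detected with Alexa488 antibodies. Fluorescence from o1-orientation probes (~5 replicates averaged) was converted to z-scores against 500 random hg19 background probes. Variable regions are seed direct-repeat (DR0–DR5) sites, all their single-nucleotide variants and half-site ablations.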
row,Sequence,PBM binding z-score
1,CGAACTAGGTCATCCAGGACGGTGAATACATTGA,3.72
2,CCTACTGGGCCAAGGTCATTGAACAGTCAAAGCA,3.39
3,CCTTACGGGTCACTGACAGGTTGTAGCATTTGGA,3.34
4,GCGACTGCGGCATCAGCAGGTTACCATAACTTAA,-0.5
5,TGTCAAAGTTCAAAGGTAAAGTAAGTATCCACAC,4.88
6,CAAACTAGGTCAAGAGGTCAAAGCCCGCTTCCCG,5.9
7,ATCGAGAGGTCGAAGGTGAGTATACCCACCCGAA,2.42
8,ACTTTTAGTTGAGACGAGGGCAACCGATAGGTTG,0.832
9,CGTCCAAGTTCAAGGTAACGTAACAGAAAGCAGC,2.45
10,CCTCGGAGGCCAACAGGAGGTCAGAGCTGCCAGA,2.07
11,ATCTCTAGGTAAAATTCAGTGAAAGATCGATAGA,0.35
12,TTACCAAGGTGAAAGGTCGCTGATGCACGCCTTG,2.72
13,TAGCCTACGTCATGGGCCAGTATACCACGCGAAC,-0.472
14,ACTAGCACGCCAAGTTTGGGTCACTCAAACAAAG,0.247
15,CCTACTGGGGCAAGGTTACCATAACGCACAGCCA,0.252
16,TAGCCTAGGTCATTGGGCCTGTATAGTACGCATC,2.38
17,TCTGCTAGGTCAACTATGGTCAGCTAATCTGCTA,2.12
18,ATCGAAAGGTCGAAGATGAGTATACCCACCCGAA,2.36
19,TCTTGTAGATTAGCAGGTTAAGAAAGCTGGCCAA,0.63
20,TTCCCAAGGTGAAAGGTCGTTGATGCACGCCTTG,3.35

row,Sequence,PBM binding z-score
1,TCTTGTAGTTCAGCAGGTTAAGAAAGCTGGCCAA,1.78
2,ACTAGCAGGCCAAGTATGGGTCACTCAAACAAAG,0.573
3,AGAATGAGGTTATTAAGAGCAGGGAATTGCGGTC,2
4,TTACTAAGGTGAAGGTCGTTGATCCCTCTGTAGA,1.73
5,GCATATAGGTAAAACAAGGTGAAAGTCCGATTGT,0.401
6,GTACCAAGGTTAATAGGTCGTTGATGAGTAGGCG,2.23
7,GCATAGAGGTAATACAAGGTGAAAGTCCGATTGT,0.566
8,ATCGAAAGGTCGACGGGGTGAGTATACACCGTTT,5.62
9,AGAATGAGGTTATACGTAGATCAGCGAAGAAAGT,0.978
10,TCTATTAGTTGATTAGGGCAACAGAAACAGCGGA,0.574
11,AATTACGGGTCAACGAGGTTATAGCACGCGTATA,7.73
12,ACAGACCGGTGAGTGAAGGTAACTCAGCTGGACG,-0.63
13,TGAATGAGGTTATAAGAACAGGGAACGTTGCAAA,0.915
14,CAGACTAGGTCAAGGTCAAAGTCGGTTTGTGCCA,5.15
15,ATCTCTAGGTAAAAGTTCAGTGGATCCCGAGGAT,1.21
16,TCTATTAGTTGAAGGACAACCGACGAGTCCGTTT,1.23
17,TCTAGCAAGCCAGAGGGTCACTCAAGAGGTACGG,1.32
18,TCTTGTAGATCAACAGGAGGTTAAGCAAGATCGA,0.529
19,GCTACCAGGCCATTTGGGTCACTCAATGACGGGC,1.36
20,AGAATGTGGTTATTAAGATCAGGGAATTGCGGTC,0.251
